Assay results published in PubChem BioAssay.
Records with an inconclusive call do not appear. Active and inactive are the calls of the source.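 The calls were made as follows, unless noted: active = inhibition above the screen-wide mean plus 3 SD, about 51%; inactive = the rest.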

Legend:
[1] = rapamycin-like changes in RPL19A-GFP expression – cell-based, S. cerevisiae, multiplex flow cytometry, primary screen (AID 1862; in the data active = percent of DMSO control GFP below about 86%;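 also: lower values mimic rapamycin by blocking the RPL19A rise seen in DMSO cells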); settings: S. cerevisiae RPL19A-GFP strain, flow cytometry fluorescence, 3 h; at 10 µM; stronger effect = lower value
[2] = TOR pathway GLN3 branch reporter MEP2-GFP changes – S. cerevisiae, multiplex flow cytometry, primary screen (AID 1867;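 active = GFP response, as percent of the DMSO control, above the screen-wide mean plus 3 SD, about 139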;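 also: median GFP channel fluorescence of barcode-gated MEP2-GFP cells measured by flow cytometry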); settings: S. cerevisiae MEP2-GFP strain, 3 h, at 10 µM, stronger effect = higher value, 100% means same as DMSO wells
[3] = TOR pathway RTG branch CIT2 reporter changes – S. cerevisiae, GFP fusion, multiplex flow cytometry, primary screen (AID 1870;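 active = percent response above a set limit, the screen-wide mean plus 3 SD, cut at about 130% in these data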;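 also: barcoded CIT2-GFP strain pooled with four other GFP strains with rapamycin as positive control; median GFP fluorescence per well over plate mean of DMSO wells so 100% = DMSO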); settings: S. cerevisiae CIT2-GFP expression, 3 h, at 10 µM, stronger effect = higher value
[4] = TOR pathway LAP4-GFP level changes – S. cerevisiae, multiplex flow cytometry, primary screen (AID 1873;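 active = GFP signal, as percent of the solvent control, above the screen mean plus 3 SD, about 149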); settings: S. cerevisiae LAP4-GFP expression, 3 h, at 10 µM, stronger effect = higher value
[5] = yeast AGP1-GFP level changes, GLN3 branch – cell-based, multiplex flow cytometry, S. cerevisiae, primary screen (AID 1887;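 active = GFP signal above the screen-wide mean plus 3 SD, that is over about 124.5% of the solvent control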;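 also: AGP1-GFP fusion strain of S. cerevisiae within a five-strain barcoded multiplex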); settings: 3 h, at 10 µM, stronger effect = higher value
[6] = reduced mouse 2C T cell binding to pMHC/ICAM-1 vesicles – MLPCN validation set, flow cytometry, LFA-1/ICAM-1 modulator project, pilot screen (AID 2523;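 active = response below a set limit, under 55% cells CD8-positive and vesicle-bound, and CD8 cells' 90th-percentile brightness under 279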;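 as to vesicle binding response: mean PE anti-B7-1 fluorescence of CD8+ cells relative to row control; 100% = QL9-loaded vesicles with DMSO vehicle in the same plate row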); settings: 2C mouse CD8+ T cells, at 7 µM, stronger effect = lower value; double positive events: measured here: CD8+/vesicle+ event percentage
[7] = molecular target: Integrin beta-1 (Homo sapiens) + Integrin alpha-4 (Homo sapiens) (UniProt P13612+P05556); test: alpha4beta1 integrin LIBS antibody binding reduction – U937 cells, HUTS-21 mAb, flow cytometry, validation set, VLA-4 allosteric modulator project, pilot screen (AID 2674;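 active = inhibition above 50%, about 3 SD of the validation set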;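 also: antibody binding induced by the VLA-4 ligand LDV present at three times its Kd; 0% = LDV ligand with antibody and no compound and 100% = antibody without LDV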); settings: HUTS-21 LIBS mAb binding, at 6.7 µM, stronger effect = higher value, binding induced by LDV ligand
Integrin beta-1 (Homo sapiens) + Integrin alpha-4 (Homo sapiens), sequence (P05556 whole entry, looked up): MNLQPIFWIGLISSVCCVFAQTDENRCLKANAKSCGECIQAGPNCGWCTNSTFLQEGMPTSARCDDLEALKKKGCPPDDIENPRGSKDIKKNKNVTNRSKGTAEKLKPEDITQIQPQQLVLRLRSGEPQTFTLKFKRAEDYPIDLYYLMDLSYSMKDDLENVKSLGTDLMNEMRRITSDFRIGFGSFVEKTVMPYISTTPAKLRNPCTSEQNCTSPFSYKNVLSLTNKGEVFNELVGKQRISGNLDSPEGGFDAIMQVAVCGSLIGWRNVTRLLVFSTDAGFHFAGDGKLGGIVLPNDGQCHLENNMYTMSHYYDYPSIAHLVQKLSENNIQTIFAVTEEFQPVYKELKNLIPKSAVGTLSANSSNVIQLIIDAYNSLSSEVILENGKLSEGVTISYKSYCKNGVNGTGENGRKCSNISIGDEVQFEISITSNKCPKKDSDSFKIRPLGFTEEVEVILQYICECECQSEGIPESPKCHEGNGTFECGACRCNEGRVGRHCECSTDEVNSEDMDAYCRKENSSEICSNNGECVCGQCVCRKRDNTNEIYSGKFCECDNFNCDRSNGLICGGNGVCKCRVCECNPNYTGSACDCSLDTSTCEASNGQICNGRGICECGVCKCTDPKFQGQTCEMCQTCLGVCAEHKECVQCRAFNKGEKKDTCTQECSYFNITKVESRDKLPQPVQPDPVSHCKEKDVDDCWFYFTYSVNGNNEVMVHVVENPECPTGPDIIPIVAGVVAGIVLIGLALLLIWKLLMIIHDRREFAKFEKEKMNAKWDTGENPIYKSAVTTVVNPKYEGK
Integrin beta-1 (Homo sapiens) + Integrin alpha-4 (Homo sapiens), sequence (P13612 whole entry, looked up): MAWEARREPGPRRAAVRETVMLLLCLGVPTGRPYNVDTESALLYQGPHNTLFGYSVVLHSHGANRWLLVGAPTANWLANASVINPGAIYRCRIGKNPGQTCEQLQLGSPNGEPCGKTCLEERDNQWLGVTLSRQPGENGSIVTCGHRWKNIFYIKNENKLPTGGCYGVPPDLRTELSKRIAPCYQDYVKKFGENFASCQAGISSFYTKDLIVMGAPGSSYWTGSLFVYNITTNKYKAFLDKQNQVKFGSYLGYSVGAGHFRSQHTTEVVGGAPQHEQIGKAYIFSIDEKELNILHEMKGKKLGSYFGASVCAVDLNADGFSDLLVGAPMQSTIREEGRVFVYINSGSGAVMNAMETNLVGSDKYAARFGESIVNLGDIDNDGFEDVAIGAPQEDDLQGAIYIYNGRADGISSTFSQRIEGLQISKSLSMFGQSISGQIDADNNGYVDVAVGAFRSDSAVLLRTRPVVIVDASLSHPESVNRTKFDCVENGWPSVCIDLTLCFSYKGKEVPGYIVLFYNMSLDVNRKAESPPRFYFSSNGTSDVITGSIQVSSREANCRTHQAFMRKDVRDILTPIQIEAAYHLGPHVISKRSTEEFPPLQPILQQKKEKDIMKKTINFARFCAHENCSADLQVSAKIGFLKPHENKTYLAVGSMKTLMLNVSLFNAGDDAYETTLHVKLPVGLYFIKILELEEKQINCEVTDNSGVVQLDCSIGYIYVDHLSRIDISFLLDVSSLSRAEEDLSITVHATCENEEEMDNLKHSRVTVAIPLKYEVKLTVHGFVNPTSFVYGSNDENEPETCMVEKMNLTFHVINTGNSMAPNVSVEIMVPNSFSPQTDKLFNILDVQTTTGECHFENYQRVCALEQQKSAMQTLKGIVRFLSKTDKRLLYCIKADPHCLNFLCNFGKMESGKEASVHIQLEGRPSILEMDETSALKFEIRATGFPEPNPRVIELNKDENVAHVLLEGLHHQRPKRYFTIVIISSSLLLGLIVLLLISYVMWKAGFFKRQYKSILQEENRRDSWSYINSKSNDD

[8] = calorie-restriction mimetic ROS inhibitors, yeast – validation compound set, pilot screen (AID 2706;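 active = superoxide response below 65% of plate, a cut near 3 SD across the whole screen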;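 also: yeast exposed to compound for one week at 30 degrees C before staining; 100% = mean of all compound wells on the same plate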); settings: S. cerevisiae aging, superoxide DHE fluorescence; at 10 µM; stronger effect = lower value
[9] = molecular target: Beta-adrenergic receptor kinase 1 (Homo sapiens) (UniProt P25098); test: GRK2 binders displacing RNA aptamer, biochemical, validation, human GRK2, bead flow cytometry (AID 488806;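 active = aptamer binding inhibition above 30%, about 3 SD of noise from non-fluorescent compounds; inactive = inhibition at or below 30%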); settings: bead-bound GRK2, FAM-aptamer displacement, at 10 µM, stronger effect = higher value
Beta-adrenergic receptor kinase 1 (Homo sapiens), sequence (P25098 whole entry, looked up): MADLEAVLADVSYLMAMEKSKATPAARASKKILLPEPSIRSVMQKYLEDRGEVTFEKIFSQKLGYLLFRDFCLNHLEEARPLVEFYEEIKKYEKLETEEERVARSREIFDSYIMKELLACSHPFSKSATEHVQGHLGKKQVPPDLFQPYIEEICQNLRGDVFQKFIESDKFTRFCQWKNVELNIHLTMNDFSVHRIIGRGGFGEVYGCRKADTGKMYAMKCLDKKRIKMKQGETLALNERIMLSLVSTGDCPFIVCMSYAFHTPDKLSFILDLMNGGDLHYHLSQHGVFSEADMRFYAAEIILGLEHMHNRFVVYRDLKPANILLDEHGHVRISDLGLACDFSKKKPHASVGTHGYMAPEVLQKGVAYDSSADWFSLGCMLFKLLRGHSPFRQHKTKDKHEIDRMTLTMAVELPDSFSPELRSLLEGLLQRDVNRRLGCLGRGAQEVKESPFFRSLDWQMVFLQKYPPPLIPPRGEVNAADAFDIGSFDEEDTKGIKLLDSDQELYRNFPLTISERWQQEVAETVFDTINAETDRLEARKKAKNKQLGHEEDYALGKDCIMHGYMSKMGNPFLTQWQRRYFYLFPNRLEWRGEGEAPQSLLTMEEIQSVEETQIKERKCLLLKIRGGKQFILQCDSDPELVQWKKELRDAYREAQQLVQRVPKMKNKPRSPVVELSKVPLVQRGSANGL

[10] = molecular target: Beta-2 adrenergic receptor (Homo sapiens) (UniProt P07550); test: agonist-induced loss of surface beta2AR – cell-based, FAP fluorogen, flow cytometry, validation set, pilot screen (AID 504459;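 active = percent response above 42, roughly 3 SD of non-fluorescent test compounds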;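 also: agonist-driven loss of surface beta2AR via internalization measured by FAP dye flow cytometry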); settings: Am2.2-beta2AR cells, at 10 µM, stronger effect = higher value
Beta-2 adrenergic receptor (Homo sapiens), sequence (P07550 whole entry, looked up): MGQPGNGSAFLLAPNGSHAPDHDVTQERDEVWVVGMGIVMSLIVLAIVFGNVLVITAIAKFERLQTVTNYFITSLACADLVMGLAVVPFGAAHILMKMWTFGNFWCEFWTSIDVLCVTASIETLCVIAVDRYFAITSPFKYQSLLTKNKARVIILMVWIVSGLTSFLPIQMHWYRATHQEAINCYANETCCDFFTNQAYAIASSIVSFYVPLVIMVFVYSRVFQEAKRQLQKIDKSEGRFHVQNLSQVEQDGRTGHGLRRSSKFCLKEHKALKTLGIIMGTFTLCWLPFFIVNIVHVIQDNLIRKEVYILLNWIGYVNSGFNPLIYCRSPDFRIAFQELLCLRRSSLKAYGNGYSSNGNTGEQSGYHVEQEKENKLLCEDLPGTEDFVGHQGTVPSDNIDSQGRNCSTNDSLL

[11] = molecular target: AP-2 complex subunit beta (Homo sapiens) (UniProt P63010); test: beta-arrestin/AP2 interaction blockers – biochemical, validation set, GST-AP2 beads, flow cytometry, pilot screen (AID 504541;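 active = inhibition above 54%, about 3 SD of non-fluorescent compounds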;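 also: AP2 carries R879A mutation and is captured from E. coli lysate; bead-bound FITC arrestin peptide fluorescence measuring arrestin peptide binding to AP2; 0% = DMSO wells and 100% = excess unlabeled arrestin peptide control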); settings: FITC arrestin peptide, at 10 µM, stronger effect = higher value, AP2 beta2 appendage fragment, R879A mutant
AP-2 complex subunit beta (Homo sapiens), sequence (P63010 whole entry, looked up, the tested form may be a part, one chain of several): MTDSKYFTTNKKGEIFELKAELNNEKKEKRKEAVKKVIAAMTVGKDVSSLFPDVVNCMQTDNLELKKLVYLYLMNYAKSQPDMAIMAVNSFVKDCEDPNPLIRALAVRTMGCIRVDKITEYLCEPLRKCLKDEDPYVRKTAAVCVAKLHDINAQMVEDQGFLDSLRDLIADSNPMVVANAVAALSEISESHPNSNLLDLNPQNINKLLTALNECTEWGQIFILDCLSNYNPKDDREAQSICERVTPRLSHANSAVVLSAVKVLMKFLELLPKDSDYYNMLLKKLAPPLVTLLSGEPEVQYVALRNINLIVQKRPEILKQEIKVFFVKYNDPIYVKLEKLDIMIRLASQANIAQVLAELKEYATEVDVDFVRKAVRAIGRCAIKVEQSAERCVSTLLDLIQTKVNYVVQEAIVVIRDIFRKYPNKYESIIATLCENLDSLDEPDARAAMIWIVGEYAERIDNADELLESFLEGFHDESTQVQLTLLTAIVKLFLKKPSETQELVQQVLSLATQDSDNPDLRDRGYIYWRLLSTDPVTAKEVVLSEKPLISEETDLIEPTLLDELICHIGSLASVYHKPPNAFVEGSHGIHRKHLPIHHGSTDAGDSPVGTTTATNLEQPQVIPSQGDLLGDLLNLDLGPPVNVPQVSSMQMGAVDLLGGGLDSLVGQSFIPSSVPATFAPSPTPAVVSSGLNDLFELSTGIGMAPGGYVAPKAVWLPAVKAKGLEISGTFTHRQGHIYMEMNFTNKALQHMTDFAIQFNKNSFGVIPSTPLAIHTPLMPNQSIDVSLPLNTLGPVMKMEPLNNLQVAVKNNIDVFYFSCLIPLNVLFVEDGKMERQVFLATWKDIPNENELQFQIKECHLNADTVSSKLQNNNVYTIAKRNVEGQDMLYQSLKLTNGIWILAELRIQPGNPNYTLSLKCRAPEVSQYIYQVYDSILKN

[12] = cytosolic pH regulators acting via V-ATPase – S. cerevisiae, pHLuorin, HTS validation (AID 504600; in the data active = response above about 15%;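 also: plate controls were DMSO for no effect and reference compound for full effect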); settings: V-ATPase proton transport, at 10 µM, stronger effect = higher value
[13] = test system: anti-desmoglein-3 scFv antibody binding to human DSG3; test: blockers of pathogenic pemphigus antibody–desmoglein-3 binding – biochemical, validation compound set, bead-based, flow cytometry, pilot screen (AID 588368;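 active = binding below the plate cutoff, the plate median minus 3 SD, with a reading above zero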;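 also: signal is the median channel fluorescence of bead-bound GFP antibody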); settings: Protein G beads, DSG3-Fc, scFv-GFP binding, at 10 µM, stronger effect = lower value
[14] = Nile Red efflux blockade in pump-expressing yeast – validation compound set, multiplex, phenotypic, pilot screen (AID 588506;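 active = efflux inhibition above 0.42, the validation set average plus 4 SD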;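 also: Nile Red retained in cells so higher fluorescence means more efflux inhibition; 0 = negative control wells and 1 = enniatin B 25 µM full block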); settings: S. cerevisiae pump-expressing triplex, Nile Red efflux flow cytometry; at 10 µM; stronger effect = higher value; the pumps come from Candida albicans
[15] = molecular target: ATP-binding cassette sub-family B member 6 (Homo sapiens) (UniProt Q9NP58); test: blockers of ABCB6-driven porphyrin uptake – K562-ABCB6 cells, flow cytometry, validation set, pilot screen (AID 588550); settings: K562-ABCB6 porphyrin accumulation, 1 h, at 10 µM, stronger effect = higher value;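 also: 0% = DMSO wells and 100% = benzethonium chloride 70 µM positive control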
ATP-binding cassette sub-family B member 6 (Homo sapiens), sequence (Q9NP58 whole entry, looked up): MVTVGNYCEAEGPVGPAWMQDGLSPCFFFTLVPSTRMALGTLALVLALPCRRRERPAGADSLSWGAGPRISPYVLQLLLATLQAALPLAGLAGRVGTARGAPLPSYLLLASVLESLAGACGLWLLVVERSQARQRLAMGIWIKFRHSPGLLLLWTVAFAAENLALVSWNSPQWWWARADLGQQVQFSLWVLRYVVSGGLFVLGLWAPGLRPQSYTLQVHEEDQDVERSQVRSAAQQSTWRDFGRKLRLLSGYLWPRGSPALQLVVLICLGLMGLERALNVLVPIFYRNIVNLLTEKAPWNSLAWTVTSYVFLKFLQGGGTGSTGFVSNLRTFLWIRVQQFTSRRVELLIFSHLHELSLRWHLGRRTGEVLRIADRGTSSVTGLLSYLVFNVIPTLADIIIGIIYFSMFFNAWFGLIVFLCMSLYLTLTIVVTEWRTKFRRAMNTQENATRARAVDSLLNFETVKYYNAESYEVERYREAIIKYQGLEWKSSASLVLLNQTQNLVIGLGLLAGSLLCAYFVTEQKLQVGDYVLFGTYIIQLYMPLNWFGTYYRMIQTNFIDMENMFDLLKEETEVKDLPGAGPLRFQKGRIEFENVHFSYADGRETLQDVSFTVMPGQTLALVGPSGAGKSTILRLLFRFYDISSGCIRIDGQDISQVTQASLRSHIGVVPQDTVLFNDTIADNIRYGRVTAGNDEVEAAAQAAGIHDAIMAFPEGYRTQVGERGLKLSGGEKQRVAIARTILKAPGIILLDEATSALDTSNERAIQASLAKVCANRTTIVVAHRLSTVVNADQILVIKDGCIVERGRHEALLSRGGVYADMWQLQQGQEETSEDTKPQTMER

[16] = AML differentiation inducers, ER-HoxA9 marrow cells – cell-based, GFP/MAC1 double positive, flow cytometry, validation set, primary screen (AID 588685;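 active = differentiation response of at least 50%, scaled between solvent and reference control, from cells with both markers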;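 also: compound exposure lasts four days before antibody staining and flow analysis; 0% = DMSO wells and 100% = 5 µM fulvestrant positive control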); settings: stronger effect = higher value, normalized: vehicle 0, fulvestrant 100

Compound	percent of DMSO control GFP [1]	GFP response vs DMSO [2]	percent response of DMSO control [3]	GFP response vs DMSO [4]	GFP response, % of DMSO [5]	double positive events [6] [%]	vesicle binding response [6]	inhibition [7]	superoxide response (% of plate) [8]	aptamer binding inhibition [9]	response [10]	inhibition [11]	response [12]	binding (% of control) [13]	efflux inhibition (fraction of control) [14]	inhibition [15]	differentiation response [16]
CC(CCCC(C)(C)O)NC(=O)c1ccc(OC2CCN(C(=O)C3CC3)CC2)cc1 (stereo not given)	102% (inactive)	96.3% (inactive)	98.6% (inactive)	108% (inactive)	99.8% (inactive)	60.9	200% (inactive)	20.1% (inactive)	97.8% (inactive)	1% (inactive)	-15.1% (inactive)	10.3% (inactive)	-0.73% (inactive)	101% (inactive)	0.08 (inactive)	3% (inactive)	-12% (inactive)
COc1cc2c3c(c1)C(C)CC(C)(C)N3C(=O)C2=O (stereo not given)	92.4% (inactive)	122% (inactive)	110% (inactive)	79.2% (inactive)	94.7% (inactive)	58.1	199% (inactive)	15.2% (inactive)	99% (inactive)	89% (active)	2.87% (inactive)	0.2% (inactive)	1.61% (inactive)	105% (inactive)	0.37 (inactive)	12% (inactive)	1.64% (inactive)
CCOc1ccc(N2C(=O)CNC2=S)cc1	106% (inactive)	106% (inactive)	105% (inactive)	110% (inactive)	109% (inactive)	66.1	202% (inactive)	-0.27% (inactive)	105% (inactive)	2% (inactive)	-17.9% (inactive)	11.9% (inactive)	-2.61% (inactive)	106% (inactive)	-0.09 (inactive)	-4% (inactive)	3.88% (inactive)
Cc1cccc(-c2ncc(CN3CCN(CC(C)C)C(CCO)C3)cn2)c1 (stereo not given)	104% (inactive)	100% (inactive)	108% (inactive)	76.2% (inactive)	99.2% (inactive)	65.5	344% (inactive)	-3.57% (inactive)	97.3% (inactive)	2% (inactive)	-5.5% (inactive)	-1.77% (inactive)	3.08% (inactive)	101% (inactive)	0.02 (inactive)	15% (inactive)	4.15% (inactive)
O=c1cc(CN2CCN(c3cccc(Cl)c3)CC2)c2cc(O)c(-c3ccccc3)cc2o1	93% (inactive)	133% (inactive)	102% (inactive)	83.1% (inactive)	92.8% (inactive)	69.1	265% (inactive)	0.64% (inactive)	113% (inactive)	0% (inactive)	6.6% (inactive)	-0.51% (inactive)	-1.13% (inactive)	97.8% (inactive)	-0.02 (inactive)	11% (inactive)	-12.3% (inactive)
COCCOC(=O)C1=C(C)NC(C)=C(C(=O)OC(C)C)C1c1cccc([N+](=O)[O-])c1 (stereo not given)	102% (inactive)	105% (inactive)	111% (inactive)	94.7% (inactive)	99.4% (inactive)	58.9	182% (inactive)	4.73% (inactive)	106% (inactive)	-1% (inactive)	-6.98% (inactive)	-3.69% (inactive)	8.68% (inactive)	97.4% (inactive)	-0.17 (inactive)	-4% (inactive)	-10.5% (inactive)
COc1cc(CNCc2ccc(OC)c(OC)c2OC)cc(OC)c1	105% (inactive)	110% (inactive)	105% (inactive)	104% (inactive)	112% (inactive)	60.7	178% (inactive)	33.8% (inactive)	106% (inactive)	2% (inactive)	-16% (inactive)	64.9% (active)	22.7% (active)	102% (inactive)	0 (inactive)	1% (inactive)	-11.9% (inactive)
CCn1c(/C=C/c2ccccc2)nc2ccccc2c1=O	98.8% (inactive)	111% (inactive)	78.7% (inactive)	122% (inactive)	92.6% (inactive)	59.1	134% (inactive)	7.76% (inactive)	102% (inactive)	3% (inactive)	18.5% (inactive)	-8.94% (inactive)	1.61% (inactive)	101% (inactive)	0.08 (inactive)	7% (inactive)	18.4% (inactive)
Cn1cc(CN2CCN(CCO)CC2)c(-c2ccc(Oc3ccccc3)cc2)n1	102% (inactive)	102% (inactive)	96.7% (inactive)	114% (inactive)	100% (inactive)	61	244% (inactive)	13.2% (inactive)	82.1% (inactive)	0% (inactive)	11.3% (inactive)	-1.86% (inactive)	3.7% (inactive)	99.7% (inactive)	-0.28 (inactive)	6% (inactive)	15.2% (inactive)
Cc1ccc(C(=O)O)cc1NC(=O)c1cccs1	100% (inactive)	107% (inactive)	99.3% (inactive)	99.4% (inactive)	98.6% (inactive)	64.1	206% (inactive)	-17.5% (inactive)	109% (inactive)	8% (inactive)	4.14% (inactive)	-1.98% (inactive)	-0.65% (inactive)	100% (inactive)	0.04 (inactive)	10% (inactive)	0.41% (inactive)
